Bioassay records from PubChem BioAssay.
3CLpro inhibitor = SARS-CoV 3CLpro protease inhibitors, primary screen, biochemical, quenched FRET | inhibition, % at 6 µM | AID 1706, 2009 | Replicase polyprotein 1ab (Severe acute respiratory syndrome coronavirus), P0C6X7 | hit rate 0.14% among 290,000 | recombinant SARS-CoV 3CLpro, quenched FRET peptide cleavage; in the data active means inhibition above about 12%
Anthrax LF inh2 = Bacillus anthracis LF protease inhibitors, primary screen, biochemical, multiplex microsphere, MLPCN library; Lethal factor (Bacillus anthracis), P15917; multiplex microsphere protease cleavage assay; inhibition, % at 10 µM; hit rate 0.12% among 360,000; further: plate controls were buffer without enzyme for full effect and enzyme alone for no effect
Target sequence (P15917 whole entry, looked up): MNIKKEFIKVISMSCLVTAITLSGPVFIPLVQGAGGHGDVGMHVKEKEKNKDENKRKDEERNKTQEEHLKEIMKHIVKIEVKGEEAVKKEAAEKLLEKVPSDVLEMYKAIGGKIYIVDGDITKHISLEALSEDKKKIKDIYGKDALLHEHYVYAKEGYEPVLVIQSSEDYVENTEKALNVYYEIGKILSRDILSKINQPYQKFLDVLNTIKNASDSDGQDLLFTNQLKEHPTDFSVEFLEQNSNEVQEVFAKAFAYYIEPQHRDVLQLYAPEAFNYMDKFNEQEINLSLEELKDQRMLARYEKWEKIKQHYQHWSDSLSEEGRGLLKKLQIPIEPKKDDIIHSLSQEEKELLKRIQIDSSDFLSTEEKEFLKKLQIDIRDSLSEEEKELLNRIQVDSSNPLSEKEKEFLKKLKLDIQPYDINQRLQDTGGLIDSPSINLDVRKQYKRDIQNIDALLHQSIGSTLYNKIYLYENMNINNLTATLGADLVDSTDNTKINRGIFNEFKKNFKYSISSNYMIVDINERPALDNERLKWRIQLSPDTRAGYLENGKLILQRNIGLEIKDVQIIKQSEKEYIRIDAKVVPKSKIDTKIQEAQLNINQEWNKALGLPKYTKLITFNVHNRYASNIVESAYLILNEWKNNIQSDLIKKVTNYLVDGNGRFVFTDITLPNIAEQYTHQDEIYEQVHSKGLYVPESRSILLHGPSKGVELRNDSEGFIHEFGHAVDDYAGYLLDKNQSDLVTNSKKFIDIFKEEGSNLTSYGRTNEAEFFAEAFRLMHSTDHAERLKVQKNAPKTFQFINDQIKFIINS
BoNT A protease = BoNT/A light chain protease inhibitors, primary screen, biochemical, flow cytometry, MLPCN library | multiplex microsphere protease substrate cleavage | hit rate 0.17% among 360,000 | inhibition, % at 10 µM; further: plate controls were buffer without enzyme for full effect and enzyme alone for no effect
Autofluor counter = counter-screen for toxin protease inhibitors: compound fluorescence; hit rate 3.1% among 360,000; compound autofluorescence counterscreen, microsphere flow cytometry; hits give high values; AID 624483; fluorescence intensity (test concentration not listed); in the data active means fluorescence intensity above about 16000; inconclusive means no clear call, values can overlap the other calls
BoNT-F LC inh = BoNT/F light chain protease inhibitors, primary screen, biochemical, flow cytometry, MLPCN library. hit rate 0.22% among 360,000. Multiplex microsphere protease cleavage assay. Botulinum neurotoxin type F light chain protease (Clostridium botulinum). inhibition, % at 10 µM; in the data active means inhibition above about 35%, passing the limit was not always enough; inconclusive means no clear call, values can overlap the other calls; further: plate controls were buffer without enzyme for full effect and enzyme alone for no effect
VHR inh abs = VHR1 phosphatase inhibitors, primary screen, biochemical, absorbance, uHTS; Dual specificity protein phosphatase 3 (Homo sapiens), P51452; recombinant VHR phosphatase, pNPP absorbance; inhibition, % at 13.3 µM; hit rate 0.52% among 290,000; in the data active means inhibition above about 50%
* marks the source's active call; other numbers are inactive results; u = inconclusive; x = no result given. Sampled rows, rich in hits. Any-hit rate of the full collection: about 3.9%. Unless noted, no stated cut-off is given here; in the data, active means inhibition above about 30%; inconclusive means no clear call, values can overlap the other calls; inactive means below that.

SMILES	3CLpro inhibitor	Anthrax LF inh2	BoNT A protease	Autofluor counter	BoNT-F LC inh	VHR inh abs
CCN(CC)S(=O)(=O)c1cccc(S(=O)(=O)c2cccc(S(=O)(=O)N(CC)CC)c2)c1	0	-5	u	22967*	0	10
CCCSc1nc2c(c(=O)n(C)c(=O)n2C)n1C	0	-8	-8	3002	-4	13
CC(C)NS(=O)(=O)c1ccc(OCC(=O)Nc2ccc(F)cc2F)cc1	0	-2	-3	24368*	-4	24
O=C(NCCc1ccc(F)cc1)c1ccncc1	1	0	-3	u	-3	-4
O=C(COc1ccc(Br)cc1)Nc1ccc(-c2nnc(-c3ccco3)o2)cc1	-6	1	-7	21839*	-8	6
c1ccc2c(CSc3nnc(-c4ccncc4)o3)cccc2c1	5	2	-1	23894*	-1	25
O=C(NCC(=O)N1CCCCCCC1)c1ccc(Cl)c(Cl)c1	x	-2	0	4694	-7	x
COc1ccc(S(=O)(=O)N2CCC3(CC2)OCCN3S(=O)(=O)c2cccs2)cc1OC	x	-16	-63	20013*	-85	x
Cc1cc(Cl)c(S(=O)(=O)Nc2ccc3c(c2)OCO3)cc1OCC(=O)NC1CCCCC1	0	-3	-4	25458*	-7	-5
COc1ccc(C2=NOC(Cn3nc(-c4ccccc4C)cc3C(=O)O)C2)cc1 (stereo not given)	x	0	0	u	7	x
CCSCc1nnc(SCC(=O)Nc2ccc(OC)cc2)n1C	0	2	0	4042	-2	57*
COc1ccc(C2=NOC(C(=O)NCCCN3CCOCC3)C2)cc1 (stereo not given)	9	-6	-1	11591	-10	-17
CS(=O)(=O)N1CCN(C(=O)c2c(F)cccc2F)CC1	3	-1	-1	23941*	-3	-9
Cc1ccccc1C(=O)NNC(=O)CCC(=O)Nc1cccc(Cl)c1C	3	-2	1	1937	4	-13
CC(=O)c1sc(NC(=O)C(C)Oc2ccc3c(C)cc(=O)oc3c2)nc1C (stereo not given)	-2	3	2	5883	4	22
O=C(NCc1ccc(F)cc1)c1cc2c(s1)CCCC2	-1	8	0	3902	-14	-15
C/C(=N\Nc1ccc(C(=O)O)cc1)c1ccc(S(=O)(=O)NCc2ccco2)cc1	5	x	x	x	x	12
CC(C)c1ccc(N(C(=O)c2ccco2)C(C(=O)NC2CCCC2)c2ccncc2)cc1 (stereo not given)	7	-2	0	4799	3	34
CCOC(=O)C1CCCN(C(=O)C(C)Oc2ccc(Cl)cc2Cl)C1 (stereo not given)	-7	1	u	22441*	4	28
COc1ccc(Br)cc1S(=O)(=O)N(CC(=O)N1CCN(C)CC1)c1ccccc1	0	-3	0	5683	10	29
CS(=O)(=O)NCCSCc1ccccc1	-5	-1	0	4466	-6	-5
Cc1ccc(N=Cc2ccc[nH]2)c(O)c1	-7	-9	u	21732*	-4	-16
COC(=O)[C@@]1(C(C)C)N=C(c2cc(OC)c(OC)c(OC)c2)[C@]2(O1)C(=O)N(Cc1ccc(OC)cc1)c1ccc(Br)cc12	x	-6	0	5643	7	x
COc1cc(/C=N/N2CCN(Cc3ccc(Cl)cc3)CC2)cc(Br)c1O	0	-2	-4	4715	36*	4
CC(=O)N1CCC2(CC1)CC(=O)c1cc(OCC(=O)N3CCCC3)ccc1O2	-3	1	0	3581	1	8
SMILES	3CLpro inhibitor	Anthrax LF inh2	BoNT A protease	Autofluor counter	BoNT-F LC inh	VHR inh abs
Cc1cccn2c(=O)c(C=O)c(N3CCCCC3)nc12	1	6	-1	3627	-2	12
COc1ccc(C)cc1-n1nnnc1SCC(=O)N1CCC(C(=O)Nc2nccs2)CC1	-4	-1	u	23303*	-2	-2
CCc1ccc(NC(=O)CC2C(=O)N(c3ccc(C)cc3)C(=O)N2CCc2ccncc2)cc1 (stereo not given)	-3	1	1	2175	2	-8
CC(C)OCCCNC(=O)[C@H]1N2C(=O)c3ccccc3C2SC1(C)C (stereo not given in full)	-1	6	1	3116	-8	14
CCN=C1S/C(=C\c2cc(OCC)c(O)cc2Br)C(=O)N1CC	2	30*	7	6185	72*	39
N#Cc1ccc(-c2ccc(F)cc2)nc1Oc1ccc(F)cc1	-1	-3	2	21827*	1	25
Cc1nc(SC(C(=O)c2ccccc2)c2ccccc2)n[nH]1 (stereo not given)	1	0	4	20864*	5	31
Cc1c(C#N)c2ncnc(-c3ccccc3)c2n1-c1ccccc1	-4	-2	-1	23956*	-4	24
O=C1NC(=O)C2(Cc3ccccc3N3CCOCC32)C(=O)N1c1ccccc1 (stereo not given)	-3	-1	1	22770*	0	6
CCCNC(=O)N[C@@H](Cc1ccccc1)C(=O)OC	-1	-4	u	22925*	0	-4
COP(=O)(OC)C(NC(=O)C(C)(C)C)=C(Cl)Cl	-1	3	0	9697	1	27
COc1ccc(Cl)cc1C(=O)Nc1cccnc1Cl	0	-12	-3	4172	u	9
COc1ccccc1N1CCN(C(=O)CCn2c(=O)[nH]c3ccccc3c2=O)CC1	1	-1	u	22600*	-2	36
COc1ccc(/C=N/NC(=O)c2cc(C34CC5CC(CC(C5)C3)C4)[nH]n2)cc1OC	3	1	3	2286	40*	-1
CCOc1ccc(N/C=C/C(=O)c2ccc3ccccc3c2)c([N+](=O)[O-])c1	10	-2	0	16459*	0	14
O=C(O)CN(c1ccccc1F)S(=O)(=O)c1ccccc1	-7	0	u	21296*	-6	-1
O=C(NC1CCCCC1)C1CCCN1S(=O)(=O)c1ccc(Cl)cc1 (stereo not given)	-5	-1	-1	3631	-3	53*
COc1ccc(-c2nnc(-c3cccnc3)o2)cc1OC	-2	-2	-7	24717*	-9	23
COc1ccc(S(=O)(=O)N2CCC(C(=O)NCC3CCCO3)CC2)cc1OC (stereo not given)	-2	0	0	4453	-1	26
COC(=O)C1=C(C)NC2=C(C(=O)CC(C)(C)C2)C1c1cccc(C)n1 (stereo not given)	4	0	0	23176*	-1	-2
CCOc1ncccc1C(=O)OCC(=O)N1CCC(C)CC1	x	-2	0	3811	-1	x
O=C(CSc1nnc(NC(=O)C2CC(=O)N(c3ccc(F)cc3)C2)s1)NC1CCCC1 (stereo not given)	-3	2	2	5504	0	-2
O=c1[nH]c(SCc2ccccc2Cl)nc2c1CCC2	0	-2	-3	23543*	-2	-16
N#Cc1c(N)sc(=S)c2c1CCCCC2	-1	4	6	3216	-43	6
